Rows were chosen to be rich in hits. Some 2.2% of all compounds tested hit in one or more screens of this group.
Nrf2 activator = qHTS of Nrf2 Activators. AREc32 ARE-luciferase reporter (MCF7-derived line), luminescence, 24 h. Potency, µM (highest dose often 46.1 µM), inactives show top-dose activation, actives largely listed as activators. actives 0.31% (n = 410,000); also: potency is read from the fitted curve at half-maximal effect; % of control where 0% means no effect; nearly all actives have a fitted effect of over 65% in size
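Reporter line AREc32 (ARE-Fluc), seeded overnight in OPTI-MEM with 5% FBS; compound pin-transferred, 24 hr at 37 deg C, 5% CO2; luminescent read-out.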
A549 viability = Nrf2 qHTS screen for inhibitors: counterscreen for cytotoxicity. A549 ARE-Fluc cells, CellTiter-Fluor viability, 18-24 h. Potency, µM (series often up to 46 µM), without a hit: at the top dose activity change, negative = cytotoxicity, most hits filed as inhibitors. actives 0.16% (n = 390,000). AID 504648, 2011; also: potency is read from the fitted curve at half-maximal effect; % is scaled to controls: 0 for no effect and ±100 for the full control effect
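Cytotoxicity counterscreen: CellTiter-Fluor fluorescence was measured in A549 ARE_Fluc cells after 18-24 h of compound exposure in a concentration series. The subsequent BugLite luminescent read reports ARE-luciferase activity.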
miR-21 reporter = qHTS Assay for Modulators of miRNAs and/orActivators of miR-21 | HeLa miR-21 FLuc reporter, luciferase, 48 h | Potency, µM (titrated, usually from 38.3 µM), for inactives: at the top dose activity change, positive = activation, usual class: activators | 340,000 tested, under 10 active;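 also: % of control where 0% means no effect; miR-21 action dims this reporter so a rising signal means less miR-21 action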
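Luminescence from a firefly luciferase reporter carrying a miR-21 binding site downstream, stably expressed under a CMV promoter in HeLa cells that make miR-21 endogenously, reports miRNA modulation after 48 h compound exposure up to approximately 40uM final.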
B2AR arrestin = qHTS assay of beta-arrestin-biased ligands of beta2-adrenergic receptor. actives 0.02% (n = 330,000). Potency, µM (highest dose often 46.1 µM), without a hit: at the highest dose activation, actives largely listed as activators. Beta-2 adrenergic receptor (Homo sapiens), P07550. beta-arrestin recruitment to beta2AR, cell-based reporter;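 also: potency is read from the fitted curve at half-maximal effect; 0% = DMSO controls and full agonism = EC100 isoproterenol or metaproterenol; nearly all actives have a fitted effect of over 65% in size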
Target sequence (P07550 whole entry, looked up): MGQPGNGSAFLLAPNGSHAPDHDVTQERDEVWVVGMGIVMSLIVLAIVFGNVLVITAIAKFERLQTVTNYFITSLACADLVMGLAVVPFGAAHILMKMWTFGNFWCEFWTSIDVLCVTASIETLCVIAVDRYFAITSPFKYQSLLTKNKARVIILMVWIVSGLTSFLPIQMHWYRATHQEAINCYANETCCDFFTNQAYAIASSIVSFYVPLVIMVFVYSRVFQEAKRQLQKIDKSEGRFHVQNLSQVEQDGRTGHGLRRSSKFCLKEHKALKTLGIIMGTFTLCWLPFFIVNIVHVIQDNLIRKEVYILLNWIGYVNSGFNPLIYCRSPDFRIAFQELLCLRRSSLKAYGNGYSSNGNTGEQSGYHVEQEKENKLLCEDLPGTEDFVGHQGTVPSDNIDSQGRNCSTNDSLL
Nrf2 block = Nrf2 qHTS screen for inhibitors. A549 ARE-Fluc reporter, luciferase luminescence, 18-24 h. Potency, µM (titrated, usually from 46 µM), for the others: at the top dose activity change, negative = inhibition, most hits filed as inhibitors. actives 2.1% (n = 360,000). AID 504444, 2011; also: potency is read from the fitted curve at half-maximal effect; % is scaled to controls: 0 for no effect and ±100 for the full control effect; nearly all actives have a fitted effect of over 60% in size
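Nrf2 function is reported as luminescence of an ARE-controlled luciferase in A549 cells. Compounds were tested at several concentrations, and a CellTiter-Fluor read on the same wells flagged cytotoxicity.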
Numbers without * were called inactive; ? = inconclusive; · = not tested or not shown. Calls follow the shape of the dose curve; as a rule, active = well fitted curve in the direction sought with a large enough effect; inconclusive = small, poorly fitted or top-dose-only effect, or another doubt; inactive = no such curve, though single readings can be large; an effect the other way counts as inactive or inconclusive.

SMILES	Nrf2 activator	A549 viability	miR-21 reporter	B2AR arrestin	Nrf2 block
Cc1nn(-c2ccccc2)c(Cl)c1C(=O)OC(C)C(=O)Nc1ccc2c(c1)OCO2 (stereo unspecified)	0%	-1%	0%	0%	-8%
O=C(N/N=C/C(Br)=C/c1ccccc1)c1n[nH]c2c1CCC2	22µM*	-8%	?	?	-10%
Cc1cc(C)c(NC(=O)CSc2nc(=O)n(Cc3ccncc3)c3c2CCC3)c(C)c1	2%	1%	0%	·	·
O=c1c2ccccc2nc(SCc2ccccc2)n1Cc1ccco1	4%	-2%	-7%	0%	-26%
CCCCOc1ccc(C(=O)Nc2ccncc2)cc1	4%	-8%	-2%	0%	9.2µM*
O=c1[nH]c(O)c(/C=C2\C=Nc3ccccc32)[nH]1	4µM*	?	-43%	-1%	?
CCCNc1nc2c(c(=O)n(C)c(=O)n2C)n1CCc1ccccc1	0%	-18%	22%	0%	4.1µM*
O=S(=O)(c1ccc2c(c1)C(=NO)c1cc(S(=O)(=O)N3CCCCC3)ccc1-2)N1CCCCC1	7%	?	?	0%	?
Cc1ccccc1/C=C1\Oc2ccccc2C1=O	13µM*	-5%	·	-1%	7%
COc1ccc(NC(=O)c2c(NC(=O)C(F)(F)F)sc3c2CCCCC3)cc1	8%	?	?	·	1.8µM*
Cc1ccccc1C(=O)N/N=C/c1ccc([N+](=O)[O-])s1	-4%	-22%	?	0%	10µM*
CC(C)C(=O)NC(c1cccs1)c1cc([N+](=O)[O-])c2cccnc2c1O (stereo unspecified)	-1%	?	1%	0%	21µM*
O=C(CCN1C(=O)/C(=C/c2ccccc2Cl)SC1=S)NNC(=O)c1cccnc1	9%	-4%	1%	3%	4%
Cc1cccc(CSc2nc3c(c(=O)[nH]2)C(c2cccc(O)c2)CC(=O)N3)c1 (stereo unspecified)	3%	-1%	6%	·	3%
C=CCn1c(SCc2ccc(C#N)cc2)nnc1-c1ccc(C)cc1	0%	3%	0%	-2%	21µM*
CC(C)(C)c1ccc(-n2ncc3c2CCCC3NC(=O)CN2CCOC2=O)cc1 (stereo unspecified)	0%	-7%	6%	0%	?
CCOc1cc(-c2ccc3c(c2)OCO3)cc(=[O+]CC)c2c(C)oc(C)c12	·	0%	·	·	8%
COc1ccc(OC)c(C2SCCN2S(=O)(=O)c2cccc(C(F)(F)F)c2)c1 (stereo unspecified)	-1%	-7%	4%	-1%	21µM*
CCC(=O)OCC(=O)C1(OC(=O)CC)[C@H](C)C[C@H]2[C@H]3[C@H]([C@@H](O)C[C@@]21C)[C@@]1(C)C=CC(=O)C=C1C[C@H]3Cl (stereo partly specified)	0%	-8%	·	0%	0.052µM*
CC1C(=O)NN=C1C(=O)N/N=C\C(Br)=C\c1ccccc1 (stereo unspecified)	11µM*	-2%	21%	0%	?
CCCOc1ncnc2c1[nH]c1ccccc12	6%	-12%	-9%	0%	?
CN1/C(=C\C(=O)C[n+]2ccc3ccccc3c2)C(C)(C)c2ccccc21	7%	?	29%	0%	10µM*
CCOc1ccccc1N1CC(c2nc3ccccc3n2CCOc2ccccc2OC)CC1=O (stereo unspecified)	5%	-8%	25%	·	-20%
Cc1ccc(NS(=O)(=O)c2ccc3ccccc3c2)cc1C	·	16%	·	·	?
CCOC(=O)c1c(C)nc(-c2ccccc2)nc1N	13µM*	-15%	-66%	-1%	?
SMILES	Nrf2 activator	A549 viability	miR-21 reporter	B2AR arrestin	Nrf2 block
NS(=O)(=O)c1ccc(N/N=C/c2ccc(C(=O)O)cc2)c([N+](=O)[O-])c1	0%	-15%	-1%	0%	1%
CCCCCOc1ccc(NC(=O)C(=O)NCCCn2ccnc2)cc1	0%	-1%	2%	0%	9.2µM*
Cc1cncn1CCc1nc2c3ccccc3nc(SCC(=O)Nc3cccc(Cl)c3)n2n1	16%	16µM*	?	0%	-18%
Cc1sc(NC(=O)CSc2ncn(-c3ccccc3)n2)nc1-c1ccccc1	4%	-7%	1%	-1%	12µM*
O=C(COC(=O)C12CC3CC(CC(O)(C3)C1)C2)NCc1ccco1	·	0%	·	·	22%
CC(=O)Nc1cc(OC(C)=O)c2nonc2c1OC(C)=O	-3%	?	?	0%	15µM*
Cc1cccc(CC(Cc2nc3ccccc3[nH]2)c2nc3ccccc3[nH]2)c1 (stereo unspecified)	12%	?	19%	0%	26µM*
O=C(CCN1C(=O)/C(=C/c2ccccc2Cl)SC1=S)NNC(=O)c1ccccc1O	0%	-7%	-5%	0%	-22%
O=C(Nc1ccccc1)C1=C[C@@H](c2csc3ccccc23)C[C@@H](OCc2ccc(CO)cc2)O1	5%	-1%	19%	0%	16µM*
CC(C)CC(=O)OCc1cc(=O)n2nc(C3CCCCC3)sc2n1	5%	-2%	-12%	·	?
CCOC(=O)C1=CN(C(=O)OC(C)(C)C)C(CN2C(=O)COCC2=O)C1 (stereo unspecified)	·	2%	·	·	-8%
COc1cc(-c2nc3ccccc3s2)ccc1O	6.3µM*	-8%	-51%	0%	18µM*
O=[N+]([O-])c1cc(-c2ccccc2)cc([N+](=O)[O-])c1O	4%	?	·	·	16µM*
O=C(c1ccc2ccccc2c1)N1CCN(c2ccc(C(F)(F)F)cn2)CC1	0%	-2%	-1%	0%	-28%
COc1ccccc1C(=O)Nc1ccc(C(=O)OCc2cc(=O)n3c4c(sc3n2)CCCC4)cc1	-1%	0%	-1%	·	·
O=S(=O)(c1ccc(Cl)cc1)N1CCOCC1	·	5%	·	·	?
CCSC1=NS(=O)(=O)c2ccccc21	·	-4%	·	·	-7%
CCn1c(SCC(=O)Nc2cccc(OC)c2)nnc1-c1ccc(Cl)cc1	0%	-12%	8%	-1%	26µM*
O=C(C1CCCN(S(=O)(=O)c2ccc(Br)s2)C1)N1CCN(c2ccccc2)CC1 (stereo unspecified)	0%	-16%	20%	0%	16µM*
Oc1cccc(Nc2c3ccccc3nc3ccccc23)c1	9%	?	27%	0%	23µM*
COC(=O)C(NC(=O)CC(C)C)(Nc1nc2c(s1)CCCC2)C(F)(F)F (stereo unspecified)	10%	10%	0%	·	-1%
O=C(O)c1ccccc1OC1=NS(=O)(=O)c2ccccc21	·	-2%	·	·	14%
CC(C)n1c(NCCc2ccccc2)nc2c1c(=O)n(C)c(=O)n2C	0%	-5%	14%	0%	13µM*
Cc1ccc(-c2[nH]ncc2CNCc2ccc(CN(C)C)cc2)cc1	·	?	·	·	5%
O=C(Nc1cccc2nsnc12)c1ccc(F)cc1	11µM*	5%	-22%	0%	?
